Source: PubChem (National Center for Advancing Translational Sciences (NCATS))
TDP1 cell CPT – DT40-hTDP1 cell growth loss with CPT; chicken DT40 Tdp1-/-;hTDP1 cells + 20 nM CPT, ATP luminescence, 48 h; Potency, µM (titrated, usually from 46.2 µM), for inactives: at the highest dose activity change, negative = growth inhibition, actives largely listed as inhibitors; AID 686979; 420,000 compounds, 12% hits; further: potency means the concentration at half of the fitted maximal effect; nearly all actives have a fitted effect of over 55% in size
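Chicken DT40 Tdp1-/- cells stably complemented with human TDP1 were seeded at 400 cells/well in medium containing 20 nM camptothecin, exposed to pin-transferred compounds, and grown at 37 °C for at least 48 hr. Viability was read as ATP luminescence.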
CtBP-E1A inh – CtBP/E1A binding inhibition. AID 651724. activity change, % (test concentration not listed). 340,000 compounds, 0.49% hits. AlphaScreen GST-E1A/His-CtBP binding, 1536-well; hits give low values; in the data active means activity change below about -65%; inconclusive means mostly about -30% to -63%
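Protein mix (5X: 125 nM each GST-E1A, His-CtBP) was incubated with pinned compound 2 h at 37 deg C in dark, in 50 mM Tris pH 8.0 buffer with 300 mM NaCl. Glutathione donor and nickel acceptor beads followed; AlphaScreen signal read after 1 h.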
IL-1B inflam inh – inflammasome signaling inhibition, IL-1 beta readout | activity change, % at 57.5 µM | THP-1 LPS/ATP IL-1B secretion, AlphaLISA, 16 h; hits give low values | AID 743279 | 360,000 compounds, 4.7% hits; in the data active means activity change below about -50%; inconclusive means mostly about -30% to -49%
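Secreted IL-1B measured by AlphaLISA bead assay after 16 h compound exposure of THP-1 cells; compounds (final up to 57.5 uM) added 1 h before LPS (250 ng/mL) and ATP (1.25 mM) stimulation; lower signal means less secretion.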
TDP1 inh – blocks human tyrosyl-DNA phosphodiesterase 1. Q9NUW8. 350,000 compounds, 0.28% hits. recombinant TDP1, AlphaScreen DNA substrate cleavage. Potency, µM (highest dose often 130 µM), for inactives: top-dose activity change, negative = inhibition, usual class: inhibitors; further: potency means the concentration at half of the fitted maximal effect; nearly all actives have a fitted effect of over 40% in size
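AlphaScreen read-out: signal falls as enzyme removes the 3' tyrosine-FITC from a 5'-biotinylated DNA oligo (15 nM, 5 min, RT). Enzyme was E. coli-made recombinant Tdp1 at 1 nM, exposed to compound for 15 min beforehand; beads 10 ug/ml, 10 min.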
TDP1 cell noCPT – qHTS for Inhibitors of human tyrosyl-DNA phosphodiesterase 1 (TDP1): qHTS in cells in absence of CPT; Potency, µM (series often up to 46.2 µM), for the others: at the highest dose activity change, negative = growth inhibition, usual class: inhibitors; DT40 Tdp1-/- hTDP1 cells, no CPT, ATP luminescence, 48 h; 420,000 compounds, 15% hits; further: potency means the concentration at half of the fitted maximal effect; nearly all actives have a fitted effect of over 55% in size
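Camptothecin absent (DMSO only). Human TDP1-complemented DT40 knockout cells, 400 cells/well, 37 °C for minimum 48 hr; ATP measured via CellTiter-Glo, 30 min dark incubation, luminescence.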
Six1-Eya2 blk – inhibitors of human Six1/Eya2 interaction | AlphaScreen GST-Six1/His-Eya2 binding, biochemical; hits give low values | activity change, % (test concentration not listed) | 360,000 compounds, 0.56% hits; in the data active means activity change below about -65%; inconclusive means mostly about -30% to -63%
Target sequence (O00167 whole entry, looked up): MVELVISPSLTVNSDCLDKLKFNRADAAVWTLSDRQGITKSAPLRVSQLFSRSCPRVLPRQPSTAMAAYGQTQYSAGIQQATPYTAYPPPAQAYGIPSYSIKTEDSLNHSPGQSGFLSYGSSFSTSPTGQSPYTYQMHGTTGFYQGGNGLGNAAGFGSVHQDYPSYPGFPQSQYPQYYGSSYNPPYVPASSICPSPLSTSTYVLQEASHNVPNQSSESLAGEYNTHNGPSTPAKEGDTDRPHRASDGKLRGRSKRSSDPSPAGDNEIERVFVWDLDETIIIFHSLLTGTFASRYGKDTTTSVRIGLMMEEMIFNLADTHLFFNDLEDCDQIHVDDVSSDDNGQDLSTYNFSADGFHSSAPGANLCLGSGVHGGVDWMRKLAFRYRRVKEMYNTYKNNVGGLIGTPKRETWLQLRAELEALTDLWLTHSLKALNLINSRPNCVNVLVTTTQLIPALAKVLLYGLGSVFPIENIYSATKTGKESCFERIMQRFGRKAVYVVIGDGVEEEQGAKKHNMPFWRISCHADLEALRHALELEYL
Target sequence (Q15475 whole entry, looked up): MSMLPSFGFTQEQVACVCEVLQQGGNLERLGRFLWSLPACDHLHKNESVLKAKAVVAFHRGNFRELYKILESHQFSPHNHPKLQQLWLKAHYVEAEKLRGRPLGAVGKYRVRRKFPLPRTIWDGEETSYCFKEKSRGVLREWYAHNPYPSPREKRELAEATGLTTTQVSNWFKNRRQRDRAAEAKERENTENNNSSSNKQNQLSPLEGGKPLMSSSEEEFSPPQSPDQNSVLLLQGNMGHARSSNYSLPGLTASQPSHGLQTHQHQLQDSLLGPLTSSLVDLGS
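AlphaScreen luminescence read after one hour at 37 °C in darkness. Pin-transferred compounds met GST-Six1 and His-Eya2 protein (5X stock 250 nM/500 nM) plus glutathione donor and Ni-chelate acceptor beads (5X, 50 ug/mL).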
Starred values were filed as active, the others as inactive; ? = inconclusive; . = not tested or not shown; [ ] = dose if it differs, or a comment. Most compounds without a hit are left out; they make up all but 18% or so of the library. Unless noted, the call rests on the fitted dose curve; in most records, active means well fitted curve in the direction sought with a large enough effect; inconclusive means small, poorly fitted or top-dose-only effect, or another doubt; inactive means no such curve, though single readings can be large; an effect the other way counts as inactive or inconclusive. On the % scale 0 is the no-effect control and ±100 the full control effect.

SMILES	TDP1 cell CPT	CtBP-E1A inh	IL-1B inflam inh	TDP1 inh	TDP1 cell noCPT	Six1-Eya2 blk
Cc1csc(-c2nc3ccccc3n2C(C(=O)NC(C)(C)C)c2cc3ccccc3o2)c1 (stereo not drawn)	?	3	-19	.	15µM*	-11
CSc1ccc(CN(C)C(=O)COc2ccc(C(=O)c3ccccc3)cc2)cc1	?	0	23	.	15µM*	0
O=C(c1ccco1)N1N=C(c2ccc(Br)cc2)CC1(O)C(F)(F)F (stereo not drawn)	-2%	-4	-63*	2%	?	-1
CC(C)(C)OC(=O)N1CCC(c2c(C(=O)NCCCN3CCc4ccccc4C3)cnn2-c2ccccc2)CC1	?	.	.	4%	23µM*	.
O=C(/C=C/c1ccccc1)N1CCN(Cc2nc3ccccc3c(=O)[nH]2)CC1	-17%	7	-19	-9%	-11%	-9
N#C/C(=C\c1c(N(Cc2ccccc2)Cc2ccccc2)nc2ccccn2c1=O)C(N)=O	?	-5	?	1%	?	-21
CCn1c2ccccc2c2cc(NC(=O)c3cccc(OC)c3)ccc21	8.9µM*	-6	?	3%	7.9µM*	-7
Cc1ccc(C(=O)N/C(=C\c2cccnc2)c2nc3ccccc3[nH]2)cc1	?	3	12	3%	?	3
CCc1nn(C(CC)C(=O)NCc2cccc(OC)c2OC)c(=O)c2cc3occc3n12 (stereo not drawn)	21µM*	.	-13	1%	18µM*	0
COc1cccc(-c2nn(C)c3sc(C(=O)N4CCN(c5cccc(C)c5)C(C)C4)cc23)c1 (stereo not drawn)	21µM*	.	.	7%	23µM*	.
Cc1ccc(O)c(C(=O)/C=C/c2ccc3c(c2)OCCO3)c1	16µM*	.	-52*	8%	16µM*	1
Cc1ncc(CSc2nccc(=O)[nH]2)c(CO)c1O	-2%	.	1	.	-5%	0
OC1(c2ccccc2)CC(c2ccccc2)c2ccccc2O1 (stereo not drawn)	-25%	-7	-99*	.	?	-9
COc1ccc(NC(=O)CCS(=O)(=O)c2ccc(OC)cc2)cc1	-27%	1	-4	8%	?	-1
COCCN1CCN(C(=O)c2ccc3oc(CCCc4ccccc4)nc3c2)CC1	2%	1	17	3%	-27%	20
CCOC(=O)c1oc2ccccc2c1COC(=O)CNC(=O)c1cccc(C)c1	1%	5	0	2%	5%	-3
Cc1ccc(C)c(OCCC(=O)N2CCN(S(=O)(=O)c3cc(F)ccc3F)CC2)c1	?	.	9	0%[56.1 µM]	?	-1
COc1ccc(C2=NOC(Cn3nc(C(=O)NCc4ccc(OC(F)(F)F)cc4)cc3-c3ccccc3)C2)cc1 (stereo not drawn)	?	9	?	-3%	?	0
Cc1ccccc1CN1C(=O)C(O)(CC(=O)c2ccccc2)c2cc(Cl)ccc21 (stereo not drawn)	-102%	.	.	-2%	?	.
CCN(CC)S(=O)(=O)c1ccc(C)c(NC(=O)CSc2ncc(C(F)(F)F)cc2Cl)c1	?	0	-13	4%	23µM*	-2
COc1cccc(CNC(=O)C(=O)NCCC2CCCCN2S(=O)(=O)c2cccs2)c1 (stereo not drawn)	?	8	-8	.	?	-3
O=C(NCc1ccco1)c1ccc(Cl)c(S(=O)(=O)N2CCc3ccccc32)c1	?	-6	-51*	5%	?	-2
O=C(NCc1ccccc1Cl)C1CCCN(c2ncnc3c2nc2n3CCCCC2)C1 (stereo not drawn)	?	-19	-20	2%	?	1
CCOC(=O)c1c(C)[nH]c(NC(=O)NNC(=O)c2ccc(OC)cc2)c1C	-10%	-7	-9	2%	-4%	-1
Cc1ccc(O)c(NC(=S)NC(=O)/C=C/c2ccco2)c1	7.3µM*	-3	-7	0%	6.5µM*	0
SMILES	TDP1 cell CPT	CtBP-E1A inh	IL-1B inflam inh	TDP1 inh	TDP1 cell noCPT	Six1-Eya2 blk
Cc1cc(C(=O)CSc2ncccn2)c(C)n1-c1cccc(F)c1	-7%	0	-3	-3%	?	-9
O=C(O)CCCCCN1C(=O)/C(=C/c2ccncc2)SC1=S	23µM*	1	-98*	-3%	23µM*	-6
Cc1ccc2cccc(OCC(=O)N(C)CC(=O)Nc3ccc(F)cc3)c2n1	-20%	.	-6	0%	-8%	5
C#CCN(C[C@H]1[C@H](OC(=O)NCc2ccc(OC)c(OC)c2)[C@H](OC(=O)NCc2ccc(OC)c(OC)c2)C[C@@H](C(=O)OC)[C@H]1C(=O)OC)S(=O)(=O)c1ccc(C)cc1	21µM*	-6	-14	.	13µM*	-12
CCOC(=O)c1ccc(NC(=O)C(C)NS(=O)(=O)c2ccc(OC)cc2)cc1 (stereo not drawn)	-21%	-16	11	-2%	-27%	0
CCOC(=O)C1(CCOc2ccccc2)CCN(Cc2cccc(OC)c2O)CC1	?	-22	-85*	.	?	-11
CC(C)CC#Cc1ccc2c(c1)O[C@H](CN(C)C(=O)Cc1ccncc1)[C@H](C)CN([C@H](C)CO)S2(=O)=O	?	-1	-28	.	26µM*	13
CCOC(=O)c1c(C)[nH]c(CCC(=O)NCc2cccc(C)c2)c1C	?	.	.	8%	16µM*	.
COC(=O)COc1cc(=O)oc2ccc(NS(=O)(=O)c3ccccc3)cc12	2%	.	-7	.	3%	-6
CCCN1CN(Cc2ccccc2)CNC1=S	-3%	-11	-1	1%	-2%	-3
CC(C)(C)[C@H]1COC(=O)[C@@H](NC(=O)OCC2c3ccccc3-c3ccccc32)C/C=C\C[C@@H](CC(=O)N[C@@H](CO)Cc2ccccc2)C(=O)N1	9.2µM*	5	-7	-1%	6.5µM*	8
CCCC(=O)N(CCN(C(=O)CCC)c1ccccc1)c1ccccc1	12µM*	2	-21	0%	21µM*	2
CCOC(=O)C1=C[C@@H](CC)N(S(=O)(=O)c2ccc(C)cc2)[C@H]1c1ccccc1	23µM*	12	12	.	15µM*	26
COc1ccc(-c2onc(C)c2C)cc1S(=O)(=O)N1CCC(C)CC1	?	.	.	3%	?	.
CCOC(=O)c1c(C)[nH]c(CCC(=O)NC(C)c2ccccc2)c1C (stereo not drawn)	?	.	.	3%	18µM*	.
